Values joined by “and” are separate entries in the source; they are usually repeats but may differ in a detail not shown here. Identical values can stand only once. A structure can be active in one record and inactive in another. Active and inactive are the calls of the source. Unless noted, calls come from the whole dose curve; as a rule, active = well fitted curve in the direction sought with a large enough effect in the repeat runs; inconclusive = weak or mixed curves; inactive = no such curve, though single readings can be large; an effect the other way counts as inactive or inconclusive.

Drawing on PubChem BioAssay (Tox21), this text covers Potency for twelve molecules.

The subject of assay [1] is thyroid hormone receptor (rat, GH3 cells). Description: qHTS assay to identify small molecule agonists of the thyroid receptor (TR) signaling pathway (AID 743066; calls by dose curve).
Assay [2] is described as follows: qHTS assay to identify small molecule antagonists of the estrogen receptor alpha (ER-alpha) signaling pathway - cell viability counter screen (AID 743074; calls by dose curve;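 note: HEK293 cells carrying ER-alpha-UAS-bla reporter stimulated with 17beta-estradiol; nearly all actives have a fitted effect of over 45% in size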).
Assay [3] can be described thus: qHTS assay to identify small molecule antagonists of the estrogen receptor alpha (ER-alpha) signaling pathway using the BG1 cell line - cell viability counter screen (AID 743081).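 Note: compound given together with 17beta-estradiol as the ER stimulus; nearly all actives have a fitted effect of over 45% in size.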 Note: potency is the fitted concentration of half-maximal effect.
Assay [4] deals with Aromatase (Homo sapiens) (UniProt P11511). Description: qHTS assay to identify aromatase inhibitors (AID 743083). Note: nearly all actives have a fitted effect of over 55% in size. Note: potency is the fitted concentration of half-maximal effect.
Assay [5] is described as follows: qHTS assay to identify aromatase inhibitors - cell viability counter screen (AID 743084).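 Note: cells stimulated with testosterone during compound exposure; nearly all actives have a fitted effect of over 55% in size.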 Note: potency is the fitted concentration of half-maximal effect.
Assay [6] deals with Aryl hydrocarbon receptor (Homo sapiens) (UniProt P35869). Description: qHTS assay to identify small molecule that activate the aryl hydrocarbon receptor (AhR) signaling pathway (AID 743085).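 For activation: HG2L7.5c1 human HepG2 liver cells with stably integrated DRE-driven firefly reporter.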 Note: nearly all actives have a fitted effect of over 15% in size. Note: potency is the fitted concentration of half-maximal effect. A digest of the protocol: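 Stably transfected human liver carcinoma cells (HG2L7.5c1; 20 DRE-firefly luciferase) were incubated 5 h, dosed, and kept 24 h at 37C. Agonism was scored from increased luciferase luminescence.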

Assay [7] can be described thus: qHTS assay to identify small molecule that activate the aryl hydrocarbon receptor (AhR) signaling pathway - cell viability counter screen (AID 743086).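 Note: HepG2 liver cells carrying the AhR DRE luciferase reporter; nearly all actives have a fitted effect of over 45% in size.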 A digest of the protocol:
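Cytotoxicity counter screen: CellTiter-Fluor signal (30 min, 37 C) in 4000 HepG2 cells/well carrying the DRE-luciferase reporter, following 24 h compound exposure at 37 C.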

The target in assay [8] is Peroxisome proliferator-activated receptor gamma (Homo sapiens) (UniProt P37231). Briefly: qHTS assay to identify small molecule agonists of the peroxisome proliferator-activated receptor gamma (PPARg) signaling pathway (AID 743094; active = well fitted activation curve with a large enough effect in the signal ratio in the repeat runs, not every such curve was filed as active; inconclusive = weak or mixed curves, or effect the other way; inactive = no such curve, though single readings can be large or run the other way; the % refers to the signal ratio). A digest of the protocol: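 GeneBLAzer PPARg UAS-bla HEK293H cells were plated, rested 5 h, then exposed to compounds for 17 h at 37C. Beta-lactamase activity was read by LiveBLAzer B/G FRET substrate fluorescence after 1 h at room temperature.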

For assay [9] the target is unchanged. Description: qHTS assay to identify small molecule antagonists of the peroxisome proliferator-activated receptor gamma (PPARg) signaling pathway (AID 743191; calls by dose curve; note: nearly all actives have a fitted effect of over 30% in size; note: potency is the fitted concentration of half-maximal effect). The essentials:
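Beta-lactamase reporter under UAS control in HEK293H PPARg-bla cells; compound treatment 17 h at 37C. Read-out: fluorescence intensity after 1 h room-temperature incubation with LiveBLAzer B/G FRET substrate.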

Assay [10] can be described thus: qHTS assay to identify small molecule antagonists of the peroxisome proliferator-activated receptor gamma (PPARg) signaling pathway - cell viability counter screen (AID 743194). Note: nearly all actives have a fitted effect of over 55% in size. Note: potency is the fitted concentration of half-maximal effect. The note with it: Potency: co-treated with 50 nM rosiglitazone unless noted. The essentials:
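Viability was measured as CellTiter-Glo luminescence in GeneBLAzer PPARg UAS-bla HEK293H cells. These cells had been exposed 17 h at 37 C to compounds together with rosiglitazone at 50 nM final, with the beta-lactamase readout taken in the same wells.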

Assay [11] is described as follows: qHTS assay for small molecule agonists of the antioxidant response element (ARE) signaling pathway - cell viability counter screen (AID 743203; calls by dose curve; note: nearly all actives have a fitted effect of over 55% in size; note: potency is the fitted concentration of half-maximal effect). The essentials: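 ARE-bla HepG2 cells were plated, rested 5 h at 37C/5% CO2, then exposed to compounds in DMSO for 16 h. Viability was read as CellTiter-Glo luminescence after 30 min at room temperature, in the same wells as the ARE screen.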

A short description of assay [12]: qHTS assay for small molecule activators of the heat shock response signaling pathway - cell viability counter screen (AID 743209). Note: nearly all actives have a fitted effect of over 50% in size. A digest of the protocol: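 HSE-bla HeLa cells plated overnight, then exposed to Tox21 compounds (23 nL in DMSO) for 5 h at 37 C. After the bla reporter read, CellTiter-Glo was added in the same wells and luminescence read after 30 min at room temperature.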

Assay [13] can be described thus: qHTS assay to identify small molecule antagonists of the thyroid receptor (TR) signaling pathway (AID 743065). Note: nearly all actives have a fitted effect of over 55% in size. The essentials:
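Antagonism measured as loss of luciferase signal in GH3 cells stably carrying a TRE-luciferase reporter, co-treated with compound and T3 (1 nM final) for 23.5 h at 37 C. Viability was read in the same well by CellTiter-Fluor.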

A short description of assay [14]: qHTS assay for small molecule agonists of the antioxidant response element (ARE) signaling pathway (AID 743202; active = well fitted activation curve with a large enough effect in the signal ratio in the repeat runs, not every such curve was filed as active; inconclusive = weak or mixed curves, or effect the other way; inactive = no such curve, though single readings can be large or run the other way; the % refers to the signal ratio). The essentials:
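An ARE-responsive beta-lactamase gene stably integrated in HepG2 cells serves as reporter. After 5 h plating and 16 h compound incubation at 37 C, fluorescence of the B/G FRET substrate was measured.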

Assay [15] can be described thus: qHTS assay for small molecule activators of the heat shock response signaling pathway (AID 743210; active = well fitted activation curve with a large enough effect in the signal ratio in the repeat runs, with a control signal flat, not every such curve was filed as active; inconclusive = weak or mixed curves; the % refers to the signal ratio;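 note: HeLa cells with beta-lactamase reporter driven by heat shock elements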). The essentials:
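In HSE-bla HeLa cells, 5 h compound incubation (37 C) precedes addition of LiveBLAzer B/G substrate; after 2.5 h at room temperature, fluorescence intensity indicates reporter induction.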

A short description of assay [16]: qHTS assay to identify small molecule agonists of the peroxisome proliferator-activated receptor delta (PPARd) signaling pathway - cell viability counter screen (AID 743211). Note: nearly all actives have a fitted effect of over 55% in size. A digest of the protocol: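 In the same wells used for beta-lactamase reporter measurement, cytotoxicity is scored by CellTiter-Glo. HEK293H PPARd-bla cells receive compound for 17 h at 37C following a 5 h settling period.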

In assay [17] the target is Estrogen receptor (Homo sapiens) (UniProt P03372). Briefly: qHTS assay to identify small molecule antagonists of the estrogen receptor alpha (ER-alpha) signaling pathway (AID 743069; active = well fitted curve in the direction sought with a large enough effect in the signal ratio in the repeat runs, not every such curve was filed as active; inconclusive = weak or mixed curves, or effect the other way; inactive = no such curve, though single readings can be large or run the other way; the % refers to the signal ratio). The essentials: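 Compound effects are measured against 17beta-estradiol stimulation in HEK293 cells with a UAS-controlled beta-lactamase reporter for ER-alpha. Exposure lasts 18 hr at 37C; LiveBLAzer B/G FRET substrate follows for 2 hr at room temperature.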

The target is the same in assay [18]. Briefly: qHTS assay to identify small molecule agonists of the estrogen receptor alpha (ER-alpha) signaling pathway (AID 743075; calls by dose curve; note: potency is the fitted concentration of half-maximal effect).
Assay [19] shares this target. Briefly: qHTS assay to identify small molecule agonists of the estrogen receptor alpha (ER-alpha) signaling pathway using the BG1 cell line (AID 743079). Note: nearly all actives have a fitted effect of over 20% in size. Note: potency is the fitted concentration of half-maximal effect. The note with it: BG1Luc4E2 cells, ERE-luciferase agonist, 22 h; activation: at 70.3 µM (top of the series) unless noted.
Assay [20] is described as follows: qHTS assay to identify small molecule antagonists of the estrogen receptor alpha (ER-alpha) signaling pathway using the BG1 cell line (AID 743080; calls by dose curve;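 note: BG1 cells stimulated with 17beta-estradiol alongside compound; nearly all actives have a fitted effect of over 25% in size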). A digest of the protocol:
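Luminescence from a 4×ERE-luciferase reporter in BG1-Luc-4E2 cells served as read-out. Cells, pre-cultured 5 days in stripped-serum phenol-red-free medium, were exposed to compound with 17beta-estradiol co-stimulation for 21.5 h at 37 C.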

Sequence of Aryl hydrocarbon receptor (Homo sapiens) (P35869 whole entry, looked up): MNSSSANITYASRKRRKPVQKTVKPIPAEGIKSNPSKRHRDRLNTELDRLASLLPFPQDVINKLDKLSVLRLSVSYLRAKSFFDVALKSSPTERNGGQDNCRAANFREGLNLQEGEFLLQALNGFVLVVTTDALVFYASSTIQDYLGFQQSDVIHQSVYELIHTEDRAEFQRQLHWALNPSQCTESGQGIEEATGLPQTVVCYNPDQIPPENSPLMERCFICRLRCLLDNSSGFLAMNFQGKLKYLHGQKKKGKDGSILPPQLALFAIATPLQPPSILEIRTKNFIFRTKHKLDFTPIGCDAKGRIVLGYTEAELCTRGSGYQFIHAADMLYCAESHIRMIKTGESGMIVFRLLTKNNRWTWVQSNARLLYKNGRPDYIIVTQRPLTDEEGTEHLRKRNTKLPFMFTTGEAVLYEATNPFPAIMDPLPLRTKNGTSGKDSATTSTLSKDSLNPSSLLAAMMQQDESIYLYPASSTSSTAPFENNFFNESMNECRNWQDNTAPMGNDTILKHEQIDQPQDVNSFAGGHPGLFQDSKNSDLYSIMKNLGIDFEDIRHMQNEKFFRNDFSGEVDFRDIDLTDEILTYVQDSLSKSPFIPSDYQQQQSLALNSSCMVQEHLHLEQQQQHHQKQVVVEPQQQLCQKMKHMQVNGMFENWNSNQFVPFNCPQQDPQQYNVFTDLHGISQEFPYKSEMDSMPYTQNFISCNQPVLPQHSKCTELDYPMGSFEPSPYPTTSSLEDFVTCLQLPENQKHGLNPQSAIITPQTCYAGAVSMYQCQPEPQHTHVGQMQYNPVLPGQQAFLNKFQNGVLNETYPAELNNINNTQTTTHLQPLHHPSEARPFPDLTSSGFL
Sequence of Aromatase (Homo sapiens) (P11511 whole entry, looked up): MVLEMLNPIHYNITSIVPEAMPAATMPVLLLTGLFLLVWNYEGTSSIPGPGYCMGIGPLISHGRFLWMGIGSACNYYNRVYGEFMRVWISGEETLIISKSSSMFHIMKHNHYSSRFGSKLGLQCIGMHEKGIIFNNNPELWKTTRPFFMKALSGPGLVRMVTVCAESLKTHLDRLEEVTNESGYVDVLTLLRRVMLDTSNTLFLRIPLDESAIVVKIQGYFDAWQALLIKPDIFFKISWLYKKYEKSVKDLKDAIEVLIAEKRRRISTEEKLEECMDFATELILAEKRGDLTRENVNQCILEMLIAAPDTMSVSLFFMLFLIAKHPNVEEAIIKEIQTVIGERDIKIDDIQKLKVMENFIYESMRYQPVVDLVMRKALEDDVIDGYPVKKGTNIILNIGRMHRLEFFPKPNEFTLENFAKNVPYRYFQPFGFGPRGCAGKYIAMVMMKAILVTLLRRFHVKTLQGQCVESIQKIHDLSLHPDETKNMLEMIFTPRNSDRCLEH
Sequence of Peroxisome proliferator-activated receptor gamma (Homo sapiens) (P37231 whole entry, looked up): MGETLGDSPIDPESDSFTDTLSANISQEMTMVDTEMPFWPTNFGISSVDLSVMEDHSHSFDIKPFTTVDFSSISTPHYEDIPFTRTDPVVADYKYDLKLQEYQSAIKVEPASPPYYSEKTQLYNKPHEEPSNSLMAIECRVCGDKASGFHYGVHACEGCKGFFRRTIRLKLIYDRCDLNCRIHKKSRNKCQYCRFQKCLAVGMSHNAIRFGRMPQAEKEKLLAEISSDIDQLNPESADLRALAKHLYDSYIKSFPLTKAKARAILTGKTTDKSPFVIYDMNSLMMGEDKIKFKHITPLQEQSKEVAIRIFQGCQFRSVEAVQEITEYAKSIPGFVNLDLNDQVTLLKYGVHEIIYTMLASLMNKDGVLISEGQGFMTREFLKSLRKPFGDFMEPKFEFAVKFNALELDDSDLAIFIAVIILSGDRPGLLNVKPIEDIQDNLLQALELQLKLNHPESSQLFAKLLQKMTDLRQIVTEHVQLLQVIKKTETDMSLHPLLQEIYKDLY
Sequence of Estrogen receptor (Homo sapiens) (P03372 whole entry, looked up): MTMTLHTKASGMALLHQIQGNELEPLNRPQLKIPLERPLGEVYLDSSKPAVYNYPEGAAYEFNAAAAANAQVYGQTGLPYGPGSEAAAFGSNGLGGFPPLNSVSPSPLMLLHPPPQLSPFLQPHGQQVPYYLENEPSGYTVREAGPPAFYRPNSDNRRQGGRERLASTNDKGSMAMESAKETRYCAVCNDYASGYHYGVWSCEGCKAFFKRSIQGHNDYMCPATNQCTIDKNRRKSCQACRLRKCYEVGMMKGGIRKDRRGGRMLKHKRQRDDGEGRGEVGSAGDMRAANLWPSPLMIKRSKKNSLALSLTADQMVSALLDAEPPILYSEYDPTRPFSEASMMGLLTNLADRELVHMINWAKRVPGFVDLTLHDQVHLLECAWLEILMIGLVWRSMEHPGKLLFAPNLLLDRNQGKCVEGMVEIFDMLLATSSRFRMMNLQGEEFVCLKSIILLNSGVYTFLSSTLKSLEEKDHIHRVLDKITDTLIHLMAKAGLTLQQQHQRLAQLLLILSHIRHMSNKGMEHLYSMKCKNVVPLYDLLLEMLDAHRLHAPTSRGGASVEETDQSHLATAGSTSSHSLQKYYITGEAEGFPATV

Turning to `c1cnc2c(c1)ccc1cccnc12`, the Potency entry in [1], in assay [2], in assay [7], in assay [8] and in [12] was “inactive” throughout. The Potency in assay [3] was 15.5 µM (active); in assay [4] it was 6.17 µM (active) and 6.86 µM (active) and 9.69 µM (active); in [5], 5.5 µM (active); in assay [6], 55 µM (active) and 54.5 µM (active) and inactive; in [9] it was 1.56 µM (active); in assay [10], 1.23 µM (active). The Potency in assay [11] was 5.45 µM (active).

Regarding `Brc1ccc(Oc2ccc(Br)cc2)cc1`, the Potency result in [13], in assay [1], in assay [2], in [3], in assay [7] and in [10] was “inactive” each time. Further, the Potency entry in [14], in assay [11], in assay [12], in [15] and in assay [16] was “inactive” throughout.

Turning to `O=C(c1ccccc1)c1ccc(O)c(O)c1O`, the Potency entry in [1], in assay [17], in assay [2], in assay [20], in assay [3] and in [4] was “inactive” each time. Further, the Potency entry in assay [5], in [6], in assay [7], in [8], in [10] and in [11] was “inactive” throughout. Also, the Potency result in assay [12], in assay [15] and in [16] was “inactive” throughout. In addition, the Potency was 61.6 µM [inconclusive] (active) in assay [18] and 61.1 µM (active) in assay [19].

As to `COc1ccccc1[N+](=O)[O-]`, the Potency result in [13], in [1], in assay [2], in assay [3], in assay [4] and in [5] was “inactive” throughout. For the same molecule, the Potency entry in assay [6], in assay [7], in assay [10], in [14], in assay [11] and in assay [15] was “inactive” throughout. In addition, the Potency entry in [16] is “inactive”.

With `COc1cc(NC(=O)CC(C)=O)c(OC)cc1Cl`, the Potency entry in assay [1], in [2], in [18], in [19], in assay [20] and in assay [3] was “inactive” each time. For the same molecule, the Potency result in assay [5], in assay [7], in assay [8], in [10], in assay [11] and in assay [12] was “inactive” in each case. In addition, the Potency entry in assay [15] and in assay [16] was “inactive” each time. Also, the Potency entry in assay [4] was “inactive and 12.2 µM (active)”; in assay [6], 24.4 µM (active) and 686 nM (active); in [9] it was 19.5 µM (active).

In the case of `O=C1O[C@H]([C@H](O)CO)C(O)=C1O`, the Potency result in assay [1], in assay [2], in [3], in assay [4], in assay [5] and in [6] was “inactive” throughout. Also, the Potency result in [7], in assay [8], in assay [9], in assay [10] and in [11] was “inactive” throughout.

For the molecule `Cc1ncc(CO)c(CO)c1O`, the Potency result in assay [2], in assay [3], in assay [4], in [5], in assay [6] and in assay [7] was “inactive” in each case. In addition, the Potency result in [8], in assay [9], in [10], in assay [14], in [11] and in assay [12] was “inactive” in each case. Also, the Potency result in [15] and in [16] was “inactive” in each case.

As for `C=C(C)CC(C)(C)C`, the Potency entry in [13], in [1], in assay [2], in [3], in assay [7] and in assay [10] was “inactive” throughout. Moreover, the Potency result in assay [11], in assay [12], in assay [15] and in [16] was “inactive” in each case.

Regarding `COCN(COC)c1nc(N(COC)COC)nc(N(COC)COC)n1`, the Potency entry in assay [17], in assay [2], in assay [18], in assay [19], in assay [20] and in assay [3] was “inactive” throughout. For the same molecule, the Potency entry in assay [4], in assay [5], in assay [6], in [7], in [8] and in assay [9] was “inactive” throughout. The Potency result in assay [10], in assay [11], in assay [15] and in [16] was “inactive” each time.

As to `NCCNCCNCCN`, the Potency entry in assay [13], in assay [1], in assay [2], in [3], in assay [7] and in assay [10] was “inactive” in each case. In addition, the Potency result in assay [14], in assay [11], in [12] and in [16] was “inactive” in each case.

As to `O=C(O)Cc1c[nH]c2ccccc12`, the Potency result in assay [13], in assay [1], in assay [2], in assay [3], in assay [7] and in assay [10] was “inactive” each time. The Potency result in [11] and in assay [15] was “inactive” in each case.

`Cc1ccc(Cl)cc1`: the Potency result in assay [17], in assay [2], in assay [18], in assay [19], in [20] and in assay [3] was “inactive” each time. Also, the Potency entry in assay [4], in assay [5], in assay [6], in assay [7], in assay [8] and in assay [9] was “inactive” throughout. Besides, the Potency entry in assay [10], in assay [14], in assay [11], in [12] and in [15] was “inactive” throughout.
